PubChem BioAssay (EPA / NIEHS)
Records with an inconclusive call do not appear. Activity calls are given as the source filed them. The calls were made as follows: active = hit-call score of the fitted dose curve at least 0.9, where 1 is the maximum; inconclusive = response in the unintended direction; inactive = score below 0.9.

What follows are compounds tested on Cytochrome P450 2B6 (Homo sapiens) (UniProt P20813) (assay: CLD_CYP2B6_24hr: CellzDirect (CLD) Gene Expression Assay for xenobiotic metabolism (CYP2B6) at 24 hours (AID 2283686)).
Method in brief: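 Primary human hepatocytes dosed daily for two days with fresh solutions, harvested at 24 hours; mRNA induction quantified by qNPA chemiluminescence, gain of signal vs 0.2% DMSO vehicle. Cytotoxicity annotated from phase-contrast morphology.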

Row | Compound | outcome | AC50
1 | Nc1nc(N)nc(NC2CC2)n1 | inactive | –
2 | CCOP(=S)(OCC)OC(Cl)C(Cl)(Cl)Cl (stereo not drawn) | – | 0.201 µM (active)
3 | CCOP(=S)(OCC)SCCSCC | – | 3.91 µM (active)
4 | CC[C@H](C)[C@H]1O[C@]2(C=C[C@@H]1C)C[C@@H]1C[C@@H](C/C=C(\C)[C@@H](O[C@H]3C[C@H](OC)[C@@H](O[C@H]4C[C@H](OC)[C@@H](NC)[C@H](C)O4)[C@H](C)O3)[C@@H](C)/C=C/C=C3\CO[C@@H]4[C@H](O)C(C)=C[C@@H](C(=O)O1)[C@]34O)O2 | inactive | –
5 | Cc1nn(-c2cc(NS(C)(=O)=O)c(Cl)cc2Cl)c(=O)n1C(F)F | – | 4.18 µM (active)
6 | CCCOCC(=Nc1ccc(Cl)cc1C(F)(F)F)n1ccnc1 | inactive | –
7 | C[Si](Cn1cncn1)(c1ccc(F)cc1)c1ccc(F)cc1 | – | 0.179 µM (active)
8 | CCCSP(=O)(OCC)SCCC | – | 2.84 µM (active)
9 | S=C1NCCN1 | inactive | –
10 | Cc1ccn2nc(S(=O)(=O)Nc3c(F)cccc3F)nc2n1 | inactive | –
11 | CCOC(=O)CC(SP(=O)(OC)OC)C(=O)OCC (stereo not drawn) | – | 20 µM (active)
12 | CSc1nnc(C(C)(C)C)c(=O)n1N | – | 20 µM (active)
13 | FC(F)C(F)(F)OCC(Cn1cncn1)c1ccc(Cl)cc1Cl (stereo not drawn) | – | 0.275 µM (active)
14 | COc1ccc(C(=CC(=O)N2CCOCC2)c2ccc(Cl)cc2)cc1OC | – | 3.59 µM (active)
15 | CCOP(=O)(SC(C)CC)N1CCSC1=O (stereo not drawn) | – | 3.26 µM (active)
16 | CON=C(C(=O)OC)c1ccccc1CON=C(C)c1cccc(C(F)(F)F)c1 | – | 20 µM (active)
17 | N#CSCSC#N | inactive | –
18 | CSC1=N[C@@](C)(c2ccccc2)C(=O)N1Nc1ccccc1 | inactive | –

Row | Compound | outcome | AC50
19 | CCOP(=S)(Oc1cnc(C(C)(C)C)nc1)OC(C)C (stereo not drawn) | – | 2.05 µM (active)
20 | CCOP(=O)(OCC)Oc1cc(C)nc(C(C)C)n1 | – | 20 µM (active)
21 | CC(=NC#N)N(C)Cc1ccc(Cl)nc1 | inactive | –
22 | CCCCSP(=O)(SCCCC)SCCCC | – | 1.9 µM (active)
23 | CNC(=O)ON=C(C)SC | inactive | –
24 | COc1cc(OC)nc(Sc2cccc(Cl)c2C(=O)O)n1 | inactive | –
25 | CC(C)N(C(=O)SCC(Cl)=C(Cl)Cl)C(C)C | – | 20 µM (active)
26 | C#CC(C)(C)NC(=O)c1cc(Cl)cc(Cl)c1 | inactive | –
27 | Nc1c(Cl)cc([N+](=O)[O-])cc1Cl | – | 33.7 µM (active)
28 | CN(C)NC(=O)CCC(=O)O | inactive | –
29 | CCc1cccc(CC)c1N(COC)C(=O)CCl | – | 2.69 µM (active)
30 | COc1cccc(C(=O)NN(C(=O)c2cc(C)cc(C)c2)C(C)(C)C)c1C | – | 2.35 µM (active)
31 | CCCSP(=O)(OCC)Oc1ccc(Br)cc1Cl (stereo not drawn) | – | 6.22 µM (active)
32 | CC(C)=CC1C(C(=O)OCN2C(=O)C3=C(CCCC3)C2=O)C1(C)C (stereo not drawn) | – | 7.4 µM (active)
33 | CN(C)C(=O)Nc1cccc(C(F)(F)F)c1 | – | 4.64 µM (active)
34 | C#CCC1=C(C)C(OC(=O)C2C(C=C(C)C)C2(C)C)CC1=O (stereo not drawn) | – | 4.23 µM (active)
35 | CC(COc1ccc(Oc2ccccc2)cc1)Oc1ccccn1 (stereo not drawn) | – | 3.97 µM (active)

The compounds below were run on Cytochrome P450 2C19 (Homo sapiens) (UniProt P33261) (assay: CLD_CYP2C19_24hr: CellzDirect (CLD) Gene Expression Assay for xenobiotic metabolism (CYP2C19) at 24 hours (AID 2283687);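 also: activity means mRNA induction above DMSO vehicle baseline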).
Chain of Cytochrome P450 2C19 (Homo sapiens) (P33261 whole entry, looked up): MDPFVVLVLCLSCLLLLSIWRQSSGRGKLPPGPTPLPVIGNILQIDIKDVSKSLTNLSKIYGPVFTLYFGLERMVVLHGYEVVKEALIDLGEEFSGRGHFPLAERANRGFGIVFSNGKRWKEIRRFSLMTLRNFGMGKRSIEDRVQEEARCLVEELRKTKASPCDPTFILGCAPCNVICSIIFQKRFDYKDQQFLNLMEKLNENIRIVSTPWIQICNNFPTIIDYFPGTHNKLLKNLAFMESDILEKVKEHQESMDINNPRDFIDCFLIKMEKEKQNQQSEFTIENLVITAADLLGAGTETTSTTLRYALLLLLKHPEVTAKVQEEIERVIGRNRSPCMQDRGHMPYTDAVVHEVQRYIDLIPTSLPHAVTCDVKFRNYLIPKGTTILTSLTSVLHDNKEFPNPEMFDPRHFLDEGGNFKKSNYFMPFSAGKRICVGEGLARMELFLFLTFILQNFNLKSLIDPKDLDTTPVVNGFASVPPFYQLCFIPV
Method in brief: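 Primary human hepatocytes (two donor preparations) dosed daily with fresh test chemical in 0.2% DMSO vehicle; CYP2C19 mRNA induction measured at 24 h by quantitative nuclease protection assay with chemiluminescence, fitted for gain of signal versus DMSO.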

Row | Compound | outcome
36 | CCOP(=S)(OCC)OC(Cl)C(Cl)(Cl)Cl (stereo not drawn) | inactive
37 | CCOP(=S)(OCC)SCCSCC | inactive
38 | CC[C@H](C)[C@H]1O[C@]2(C=C[C@@H]1C)C[C@@H]1C[C@@H](C/C=C(\C)[C@@H](O[C@H]3C[C@H](OC)[C@@H](O[C@H]4C[C@H](OC)[C@@H](NC)[C@H](C)O4)[C@H](C)O3)[C@@H](C)/C=C/C=C3\CO[C@@H]4[C@H](O)C(C)=C[C@@H](C(=O)O1)[C@]34O)O2 | inactive
39 | Cc1nn(-c2cc(NS(C)(=O)=O)c(Cl)cc2Cl)c(=O)n1C(F)F | inactive
40 | CCCSP(=O)(OCC)SCCC | inactive
41 | S=C1NCCN1 | inactive
42 | Cc1ccn2nc(S(=O)(=O)Nc3c(F)cccc3F)nc2n1 | inactive
43 | CCOC(=O)CC(SP(=O)(OC)OC)C(=O)OCC (stereo not drawn) | inactive
44 | CSc1nnc(C(C)(C)C)c(=O)n1N | inactive
45 | COc1ccc(C(=CC(=O)N2CCOCC2)c2ccc(Cl)cc2)cc1OC | inactive
46 | CCOP(=O)(SC(C)CC)N1CCSC1=O (stereo not drawn) | inactive
47 | CON=C(C(=O)OC)c1ccccc1CON=C(C)c1cccc(C(F)(F)F)c1 | inactive
48 | CCOP(=S)(Oc1cnc(C(C)(C)C)nc1)OC(C)C (stereo not drawn) | inactive
49 | CC(=NC#N)N(C)Cc1ccc(Cl)nc1 | inactive
50 | CCCCSP(=O)(SCCCC)SCCCC | inactive
51 | CNC(=O)ON=C(C)SC | inactive
52 | COc1cc(OC)nc(Sc2cccc(Cl)c2C(=O)O)n1 | inactive
53 | CC(C)N(C(=O)SCC(Cl)=C(Cl)Cl)C(C)C | inactive
54 | CN(C)NC(=O)CCC(=O)O | inactive
55 | COc1cccc(C(=O)NN(C(=O)c2cc(C)cc(C)c2)C(C)(C)C)c1C | inactive
56 | CCCSP(=O)(OCC)Oc1ccc(Br)cc1Cl (stereo not drawn) | inactive
57 | CC(C)=CC1C(C(=O)OCN2C(=O)C3=C(CCCC3)C2=O)C1(C)C (stereo not drawn) | inactive
58 | CN(C)C(=O)Nc1cccc(C(F)(F)F)c1 | inactive
